Assay results as given in the supplement of paper PMC12494721.
Structures can show the parent of a compound that is named as a salt.

test system: Klebsiella aerogenes DSM 30053; assay: growth (OD595) fold change vs plate DMSO controls (fold change (ratio)); higher = more growth; settings: 20 µM; incubation time: 27 h, anaerobic, 37 °C
How it was run: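 Shaken 96-well cultures in mGAM, grown anaerobically for 27 h at 37 °C, were read at 595 nm. OD came from blank-subtracted readings, corrected for background with 20 µM compound solutions in water and scaled by a calibration factor of 5. Growth is the fold change versus the plate's median DMSO control. Values average 2 biological replicates, and any fold change above 1.5 is NA.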

SMILES	growth
CS(=O)(=O)NC(=O)c1cc(Oc2ccc(C(F)(F)F)cc2Cl)ccc1[N+](=O)[O-]	1.08
C#C[C@]1(O)C=C[C@H]2[C@@H]3CCC4=CC(=O)CC[C@@H]4[C@H]3CC[C@@]21CC [Gestodene]	1
ClC1C(Cl)C(Cl)C(Cl)C(Cl)C1Cl (configuration not stated)	1
CCOC(=O)OC1=C(c2cc(C)ccc2C)C(=O)N[C@]12CC[C@@H](OC)CC2	0.993
N#Cc1cc(Br)c(O)c(Br)c1	0.928
O=C(CCCN1CCC2(CC1)C(=O)NCN2c1ccccc1)c1ccc(F)cc1 [Spiperone]	0.968
CNC(=O)Oc1cccc(/N=C/N(C)C)c1	0.988
CN(C)C(CSS(=O)(=O)O)CSS(=O)(=O)O	0.99
CN1[C@@H]2C[C@@H](OC(=O)[C@H](CO)c3ccccc3)C[C@H]1[C@@H]1O[C@@H]12 [Scopolamine hydrochloride]	1.03
COP(=S)(OC)Oc1nc(Cl)c(Cl)cc1Cl	1.02
C#CCN(C)[C@H](C)Cc1ccccc1 [Selegiline hydrochloride]	1.02
C[N+]1(C)CCCC(OC(=O)C(O)(c2ccccc2)c2ccccc2)C1 (configuration not stated) [Mepenzolate bromide]	1.02
CCNc1nc(Cl)nc(NC(C)C)n1	1
CCc1cc(C)cc(CC)c1-c1c(OC(=O)C(C)(C)C)n2n(c1=O)CCOCC2	0.985
COP(=O)(NC(C)=O)SC (configuration not stated)	1.02
CC[C@H]1CCC[C@H](O[C@H]2CC[C@H](N(C)C)[C@@H](C)O2)[C@@H](C)C(=O)C2=C[C@@H]3[C@@H](C=C(C)[C@@H]4C[C@@H](O[C@@H]5O[C@@H](C)[C@H](OC)[C@@H](OC)[C@H]5OC)C[C@@H]34)[C@@H]2CC(=O)O1.CC[C@H]1CCC[C@H](O[C@H]2CC[C@H](N(C)C)[C@@H](C)O2)[C@@H](C)C(=O)C2=C[C@H]3[C@@H]4C[C@H](O[C@@H]5O[C@@H](C)[C@H](OC)[C@@H](OC)[C@H]5OC)C[C@H]4C=C[C@H]3C2CC(=O)O1	1.01
C[C@@H]1C[C@@H]([C@H](O)CC2CC(=O)NC(=O)C2)C(=O)[C@@H](C)C1 [Cycloheximide]	0.995
c1ccc2c(c1)cc1ccc3cccc4ccc2c1c34 [Benzo[a]pyrene]	1.06
N#Cc1sc2c(=O)c3ccccc3c(=O)c=2sc1C#N	0.963

SMILES	growth
Cc1cccc2sc3nncn3c12	0.981
CCC1(C)CC(=O)NC(=O)C1 [Bemegride]	1.04
CCOP(=S)(OCC)Oc1cc(C)nc(C(C)C)n1	0.998
CN1CCN(C(=O)OC2c3nccnc3C(=O)N2c2ccc(Cl)cn2)CC1 (configuration not stated) [Zopiclone]	0.952
CO[C@]12C[C@@H](COC(=O)c3cncc(Br)c3)CN(C)[C@@H]1Cc1cn(C)c3cccc2c13 [Nicergoline]	1.03
CCOP(=S)(OCC)Oc1nc(Cl)c(Cl)cc1Cl	1.04
C[N+](C)(C)CCCCCCCCCC[N+](C)(C)C [Decamethonium bromide]	1
C[C@]12COC(=O)C[C@@H]1CC[C@@H]1[C@@H]2CC[C@@]2(C)[C@H]1CC[C@]2(C)O [Oxandrolone]	1.03
OC(Cc1ccccc1Cl)(Cn1nc[nH]c1=S)C1(Cl)CC1 (configuration not stated)	0.969
NCC1(CC(=O)O)CCCCC1 [Gabapentin]	1.03
CC(C)C[C@H]1C(=O)N2CCC[C@H]2[C@]2(O)O[C@](NC(=O)[C@@H]3C=C4c5cccc6[nH]c(Br)c(c56)C[C@H]4N(C)C3)(C(C)C)C(=O)N12 [Bromocryptine mesylate]	1.11
NCC(O)c1ccc(O)cc1 (configuration not stated) [Octopamine hydrochloride]	0.986
NCC(CC(=O)O)c1ccc(Cl)cc1 (configuration not stated) [Baclofen]	1
CC1(C)C(C=C(Cl)Cl)C1C(=O)OC(C#N)c1cccc(Oc2ccccc2)c1 (mixture of isomers)	0.982
C#CCN1C(=O)COc2cc(F)c(N3C(=O)C4=C(CCCC4)C3=O)cc21	1
CN1COCN(Cc2cnc(Cl)s2)/C1=N\[N+](=O)[O-]	1
CCNC1(c2cccs2)CCCCC1=O (configuration not stated) [Tiletamine hydrochloride]	0.995
Cc1cc(C(C#N)c2ccc(Cl)cc2)c(Cl)cc1NC(=O)c1cc(I)cc(I)c1O (configuration not stated)	1
